According to PubChem BioAssay AID1209 (Sanford-Burnham Center for Chemical Genomics, 2008):
Out of some 190,000 compounds screened, about 810 (0.43%) were called active. Rule as the data show it: active = inhibition above about 50%; inactive = the rest. Only a selection was taken, and actives are over-represented in it overall.

Each compound was assayed against Mannose-6-phosphate isomerase (Homo sapiens) (UniProt P34949) (assay: inhibitors of human PMI, primary screen, biochemical, fluorescence intensity, coupled assay (AID 1209;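 also: plate controls were DMSO vehicle for no effect and wells lacking substrate for full effect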)). Settings: purified PMI enzyme, at 20 µM, hits give high values.
Chain of Mannose-6-phosphate isomerase (Homo sapiens) (P34949 whole entry, looked up): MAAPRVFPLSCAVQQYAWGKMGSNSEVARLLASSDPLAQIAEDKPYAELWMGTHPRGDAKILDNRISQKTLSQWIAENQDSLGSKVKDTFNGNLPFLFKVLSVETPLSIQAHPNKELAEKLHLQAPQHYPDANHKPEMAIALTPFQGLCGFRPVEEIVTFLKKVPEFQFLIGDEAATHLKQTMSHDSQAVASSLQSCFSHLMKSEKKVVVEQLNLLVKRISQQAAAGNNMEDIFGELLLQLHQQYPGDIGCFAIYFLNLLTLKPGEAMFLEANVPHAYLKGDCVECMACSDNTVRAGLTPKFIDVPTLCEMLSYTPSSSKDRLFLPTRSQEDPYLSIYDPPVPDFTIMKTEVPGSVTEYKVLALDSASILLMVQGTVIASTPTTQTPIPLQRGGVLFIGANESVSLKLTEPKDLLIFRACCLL

inhibition, active:
Nc1ccccc1N=c1ssnc1Cl 61.4%
Oc1ccc2ccccc2c1C=Nc1ccc(Cl)cn1 56.1%
COc1cccc(C(c2sc3nc(C)nn3c2O)N2CCc3ccccc3C2)c1 (stereo not given) 65.3%
CCOC(=O)C1=C(C)NC(=O)CC1c1cc2c(cc1[N+](=O)[O-])OCO2 (stereo not given) 53.2%
CN(C)c1cc(N/N=C\c2ccccc2)nc(N(C)C)n1 59.2%
COc1ccc2c(c1)-c1nc(/N=C/c3cccc(OC)c3O)sc1CC2 65.8%
Cc1cc(=O)c2c(O)c(O)ccc2o1 77.7%
CCOc1ccc(OCC)c(NC(=O)CN2CCN(CC)CC2)c1 57.9%
CC(C)(C)NC(=O)COc1ccc(CNc2ccc3[nH]c(=O)[nH]c3c2)cc1 62.2%
Cc1c(C(=O)O)c(C(=O)O)nc2ccc(N3CCOCC3)cc12 56.4%
O=C(NCCN1CCOCC1)NC1(C(F)(F)F)Oc2ccc(Cl)cc2O1 (stereo not given) 60.2%
C[C@]12CC[C@@H]3c4cc(O)c(O)cc4CC[C@H]3[C@@H]1CC[C@@H]2O 51.8%
CCOC(=O)Cc1csc(NC(=O)NC2(C(F)(F)F)Oc3cc(Cl)c(Cl)cc3O2)n1 57.5%
Cc1nn(-c2ccccn2)c2c1C(=O)C(Br)CC2 (stereo not given) 72%
O=[N+]([O-])c1ccc(N/N=C/c2ccc(O)c(O)c2O)c(S(=O)(=O)N2CCOCC2)c1 82.3%
O=C(N/N=C\c1ccc(-c2ccccc2[N+](=O)[O-])o1)C1COc2cc3ccccc3cc2O1 (stereo not given) 70.2%
COC(=O)c1ccc(Sc2ccc(C)cc2)c(N)c1 55%
COC(=O)c1ccccc1N/C=C1\CCc2c(c(C)nn2-c2ccccn2)C1=O 85.2%
CC(C)(C)NC(=O)c1cc(-c2ccccc2)n[nH]1 70.1%
Oc1ccc(/C=N/Nc2cc(N3CCOCC3)nc(N3CCOCC3)n2)cc1O 76.8%

inhibition, inactive:
O=C(Nc1nc2ccccc2[nH]1)C1CCCC1 4.1%
CCOc1ccc(NC(=O)CSc2nnc(-c3ccccn3)n2C)cc1 2.1%
CCCNCC(O)Cn1c2ccccc2n2c(=O)cc(C)c(C#N)c12 (stereo not given) -6%
COc1ccc(NC(=O)Nc2ccc3nccnc3c2)cc1 -6.9%
COC(=O)CNC(=O)Cn1cnc2sc(C)c(S(=O)(=O)N3CCC(C)CC3)c2c1=O -9%
Cc1[nH]n(-c2ccccc2)c(=O)c1C=Nc1ccc(S(=O)(=O)N(C)C)cc1 -3.8%
O=c1cc(-c2ccccc2)[nH]c2ccccc12 -3.1%
O=C1CN(C(=O)CSc2nc(-c3ccccc3)cs2)c2ccccc2N1 -3.1%
Cc1ccc(S(=O)(=O)CCNC(=O)Cc2ccc(Cl)cc2)cc1 3.4%
Cc1c(Cc2ccc3c(c2)OCO3)sc(NC(=O)c2ccc3ccccc3c2)c1C(N)=O 43.1%
COC(=O)c1nc(-c2ccccc2)oc1N1CCOCC1 -4.7%
O=C(Cc1csc(N2CCOCC2)n1)N/N=C/c1ccc(Cl)cc1Cl 4.7%
Cc1ccccc1C(=O)c1c[nH]c(C(=O)N2CCN(c3ccccc3F)CC2)c1 7.5%
Cc1ccc(-c2nc3ncccc3o2)cc1NC(=O)COc1ccccc1 3.5%
CC(C)N1C(=O)S/C(=C/c2ccc(Sc3nc4ccccc4[nH]3)o2)C1=O 26.5%
O=C1c2ccccc2C(=O)N1CC1c2ccccc2CCN1S(=O)(=O)c1cnc[nH]1 (stereo not given) 7.7%
O=C(O)CC1S/C(=N/N=C/c2ccc(-c3ccc(Cl)c([N+](=O)[O-])c3)o2)NC1=O (stereo not given) -9%
CCC1=C/C(=C/c2sc3ccccc3[n+]2CC)CC(C)(C)C1 -60.6%
CC(=O)c1ccc(NC(=S)N2CCN(CCN3C(=O)c4cccc5cccc(c45)C3=O)CC2)cc1 10.7%
COc1ccc(N(C)C(=O)Nc2ccc3c(c2)nnn3C)cc1 15.5%
COc1ccc(NC(=O)CSc2nc3sc(C)c(C)c3c(=O)n2Cc2ccco2)cc1 7.7%
CC1(O)C(=O)c2ccccc2N(c2ccccc2)C1=O (stereo not given) -6.5%
CC(Sc1nncn1C)C(=O)Nc1nnc(-c2ccccc2)s1 (stereo not given) 8.5%
O=C1/C(=C/c2cccc([N+](=O)[O-])c2)CCc2ccccc21 14.1%
CCCn1c(SCC(=O)Nc2cc(S(=O)(=O)N3CCOCC3)ccc2OC)n[nH]c1=O -2%
Cc1cc(C)c2cc(CNC3CCCC3)c(Cl)nc2c1 8.6%
CCC(C(=O)NC1CCCCC1)N(Cc1cccs1)C(=O)c1snc(C(N)=O)c1N (stereo not given) 3.9%
CC(C)N1CCC2(CC1)N=C(c1ccc3c(c1)OCO3)CC(c1cc(Cl)ccc1O)N2 (stereo not given) 23.4%
Cc1ccc(/C=C2/SC(=S)N(CCCC(=O)Nc3ccc(O)cc3)C2=O)cc1 22.7%
O=C(O)c1ccc(S(=O)(=O)N2CCCCCC2)cc1 2.4%
CCOC(=O)c1sc(=S)n(-c2ccccc2OC)c1N 21.8%
CNC(=O)c1nn(-c2ccc(Cl)cc2)ccc1=O 6.2%
CCC(=O)n1nc(-c2cccnc2)nc1NCc1ccc(OC)cc1 8.8%
O=C(NCC(c1ccco1)N1CCN(c2ccccc2F)CC1)OCc1ccccc1 (stereo not given) 18%
CCCCN(C(=O)Cn1nnc2ccccc21)C(C(=O)NCc1ccco1)c1ccncc1 (stereo not given) -0.5%
Cc1ccc(N=C2CSC(=O)N2)cc1 8.6%
O=[N+]([O-])c1cc(-c2cnc3ccccc3n2)ccc1Oc1ccc(Cl)cc1 5.9%
CC(NC(=O)c1sc2ccccc2c1Cl)C1CCCO1 (stereo not given) 6.7%
O=C(Nc1ccc(F)cc1)Nc1ccc(N2CCOCC2)c2nonc12 15.4%
CC1(C)CC2(CC(c3ccccc3)c3ccc(O)cc3O2)NC(=S)N1 (stereo not given) -4.8%
Cc1ccc(N=c2sc(C)c(C)n2C)cc1 -13%
COc1cc(C(=O)NCc2ccccc2)cc(Br)c1OC 1.2%
Cc1ccc2sc(C)[n+](CCC(C)S(=O)(=O)[O-])c2c1 (stereo not given) 1%
C[C@H]1CC[C@H]2C(=O)N3[C@H](c4cccc(N5CCCC5=O)c4)[C@@H](C)CC[C@H]3C(=O)N2[C@@H]1c1cccc(N2CCCC2=O)c1 -17.4%
CC(C)N(CC#CC(O)(c1ccccc1)c1ccccc1)CCO -9.6%
O=C(NCCc1c[nH]c2ccccc12)C(=O)NCC1OCCCN1S(=O)(=O)c1cccs1 (stereo not given) 5.3%
CCSc1nnc(-c2ccccc2SC)o1 -75.6%
Cc1ccc(C(c2nnnn2C(C)(C)C)N2CCC(C)CC2)cc1 (stereo not given) -7.6%
COc1ccc(OCC(=O)O/N=C(\N)Cc2cccs2)cc1 3.7%
CC1CCN(C(=O)CCc2nnc(-c3ccccc3)o2)CC1 1.6%
COc1ccc(-c2oc(NC(=O)CSc3nncn3C)c(C#N)c2-c2ccc(OC)cc2)cc1 7.6%
COc1cc2c(cc1OC)C1=C(C#N)CN(C3CCCCC3)CN1CC2 27.4%
Cc1ccc(-c2nn(CC(=O)NCc3ccccn3)c(=O)c3ccccc23)cc1S(=O)(=O)N(C)C -28.3%
O=C(Nc1ccc(S(=O)(=O)Nc2ncccn2)cc1)c1ccccc1NS(=O)(=O)c1ccc(F)cc1 2.8%
Cc1cc(C)n2nc(SCCOc3ccccc3F)nc2n1 -4.9%
Cc1ccc2cc(C(c3nnnn3C3CCCC3)N3CCOCC3)c(=O)[nH]c2c1C (stereo not given) -2.5%
CCOC(=O)C1=C(C)NC(=O)CC1c1cc2c(cc1Br)OCO2 (stereo not given) 1.2%
O=S(=O)(NCCN1CCOCC1)c1ccc(Cl)s1 -5.3%
CCOC(=O)C1CCN(S(=O)(=O)Cc2ccccc2)CC1 -11.2%
O=C(Nc1ccc(N=Nc2ccccc2)cc1)c1ccccc1Cl 2.6%
CC1(c2ccccc2)NC(=O)N(CC(=O)Nc2cc(S(=O)(=O)N3CCOCC3)ccc2Cl)C1=O (stereo not given) 1.7%
CCCn1nc(C(=O)NC2CCCc3ccccc32)c2ccccc2c1=O (stereo not given) 6.9%
Cc1ccc(-n2nc3ccc(N)cc3n2)cc1 38.7%
CCOC(=O)Cc1csc(NC(=O)c2c(-c3ccccc3)noc2C)n1 2.9%
O=C(O)c1ccccc1Cc1nc2cc(Cl)ccc2c(=O)[nH]1 -7.4%
C=CCc1ccccc1OCCOc1ccc([N+](=O)[O-])cc1/C=N/NC(N)=O 3.8%
COc1cc(OC)c(C2CC(=O)N3CN(c4ccccc4)CSC3=C2C#N)cc1OC (stereo not given) 41.2%
CCOC(=O)c1cc(-c2ccccc2)sc1NC(=O)c1ccc(OC)c(OC)c1 42.1%
Cc1cc(C)n2nc(CCc3nc4nc(C)cc(C)n4n3)nc2n1 -4.4%
O=S1(=O)CC(O)C(NCc2ccco2)C1 (stereo not given) -0.2%
CSCC[C@H](NC(=O)c1cc([N+](=O)[O-])ccc1Cl)c1nc2ccccc2[nH]1 16.7%
O=C(NCCN1CCCC1)c1ccc(Cn2c(=S)[nH]c3ccc(Br)cc3c2=O)cc1 -24.9%
COC(=O)c1cccc(NC(N)=S)c1 -7.9%
Cc1cc(C)nc(NC(=O)c2csnn2)c1 -0.9%
CCOC(=O)c1c(C)n(C)c2cc(OCCN(CC)CC)ccc12 10.9%
CN1CCc2nc3sc(C(=O)NCc4ccccc4)c(N)c3cc2C1 -30.8%
CCOC(=O)c1c(N)sc2c1CCCC2 5.6%
COc1ccc(N2CSC3=C(C#N)C(c4ccc(OC)c(OC)c4)CC(=O)N3C2)c(OC)c1 (stereo not given) 39.1%
O=C(Cn1nnc(-c2ccccc2)n1)OC1CCOC1=O (stereo not given) -0.6%
COc1ccc(-c2n[nH]c(C)c2-c2ccc(Cl)cc2)c(O)c1OC 6.7%
